The results in this text go back to PubChem BioAssay AID1777 (Sanford-Burnham Center for Chemical Genomics, 2009).

The whole screen tested about 280,000 compounds, of which about 50 (0.02%) were called active. The sample as a whole holds a higher share of actives than the screen did. Results with a measured potency or affinity are listed apart. Values without a mark were called inactive. No stated cut-off is given here; in the data, active means activation above about 50% (passing the limit was not always enough); inactive means the rest.

The target in the experiment is Kappa-type opioid receptor (Homo sapiens) (UniProt P41145). Kind of experiment: kappa opioid receptor activators – cell-based, luminescence, uHTS, primary screen (AID 1777). Particulars: KOR beta-arrestin recruitment, at 10 µM, stronger effect = higher value. (Recruitment of arrestin is a read-out of receptor activation apart from second messengers.)
Kappa-type opioid receptor (Homo sapiens), sequence (P41145 whole entry, looked up): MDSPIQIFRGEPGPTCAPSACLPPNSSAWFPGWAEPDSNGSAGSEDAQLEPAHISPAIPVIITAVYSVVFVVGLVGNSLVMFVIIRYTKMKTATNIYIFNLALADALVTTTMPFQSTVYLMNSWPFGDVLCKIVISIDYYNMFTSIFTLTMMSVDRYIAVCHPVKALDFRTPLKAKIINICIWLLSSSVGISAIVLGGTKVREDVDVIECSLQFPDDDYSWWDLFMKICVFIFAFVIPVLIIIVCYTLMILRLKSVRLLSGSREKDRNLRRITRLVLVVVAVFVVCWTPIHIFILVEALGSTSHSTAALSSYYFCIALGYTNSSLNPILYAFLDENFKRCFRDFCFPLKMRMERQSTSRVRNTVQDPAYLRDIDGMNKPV
Take `CC(C)(C)c1cc(C(=O)NC2CC2)n(Cc2ccc(F)cc2)n1`: the activation was -4.7%.
On to `OCCNCc1ccc(OCc2ccc(Cl)cc2Cl)cc1`, for which the activation is -6.2%.
To `CCC(=O)Nc1c2c(nn1-c1cccc(Cl)c1)CS(=O)(=O)C2` belongs -8.6%; to `Cn1c(=O)oc2cc(S(=O)(=O)N3CCN(c4ccc(F)cc4)CC3)ccc21`, -1.1%; to `Cc1cc(=O)cc(C)n1-c1ccc(Cl)cc1`, 1.5%.
To `COc1cc(OC)cc(C(=O)NCC(=O)N2CCCCC2)c1` belongs -0.7%.
To `Cn1c(=O)c2c(nc(Oc3ccc4c(c3)OCO4)n2Cc2ccc(F)cc2)n(C)c1=O` belongs 67.5% (active); to `Cc1ccc2cc(CN(Cc3ccc4c(c3)OCO4)Cc3nnnn3Cc3ccco3)c(=O)[nH]c2c1`, 26.7%.
As to `Cc1cc(C)n(-c2cccc(CN3CCC(CO)(Cc4ccccc4)CC3)c2)n1`, the activation is -3.3%.
Take `C(=C\c1ccccc1)/CSc1nnc(-c2cnccn2)n1Cc1ccco1`: the activation was 16.2%.
To `Cc1cccc(-n2ccnc2CN2CCN(C(C)C)C(CCO)C2)c1` (stereo not given) belongs 8%; to `Oc1cccc(C(O)CNCc2ccc(OCc3ccc(Cl)cc3Cl)cc2)c1` (stereo not given), 103% (active).
In the case of `Cc1ccc(C(=O)NC(=S)Nc2cccc(NC(=O)c3ccccc3Cl)c2)cc1[N+](=O)[O-]` it was 1.9%; in that of `N#C/C(=C\c1ccc(-c2ccccc2Cl)o1)C(=O)Nc1nc2ccccc2s1`, -1.8%; in that of `CC(=O)Nc1ccc(NC(=O)C(C)Sc2n[nH]c(=O)n2Cc2ccccc2)cc1` (stereo not given), -2.2%.
In the case of `O=C(CSc1nnc(-c2ccccn2)n1Cc1ccco1)c1ccccc1` it was 15.7%; in that of `CC1=CC(C)(C)N(C)C(=O)N1c1ccc(Cl)cc1`, 7.6%.
Consider `COc1cc([N+](=O)[O-])ccc1NC(=O)Nc1ccc(C(=O)N2CCCC2)cc1`, for which the activation is -5.9%.
To `Cc1nc(C)c(NC(=O)OC(C)C)cc1NC(=O)OC(C)C` belongs -4.7%; to `Cc1cc(C)n(CCNC(=O)c2cc(COc3ccc4ncccc4c3)on2)n1`, 0.2%.
To `CCCNC(=O)NC(=O)CSc1nnc(-c2ccncc2)n1CC` belongs -1.1%; to `O=C(c1ccc(=O)[nH]c1)N(Cc1ccco1)C1(C(=O)NC2CCCC2)CCCCC1`, 6%.
To `N#C/C(=C\c1ccc(-c2nc3ccccc3s2)o1)C(N)=O` belongs 0.2%; to `COc1ccccc1NC(=O)CSc1nnc(-c2ccccn2)n1Cc1ccco1`, 17.1%; to `Cc1oc(-c2ccccc2F)nc1CS(=O)CC(=O)NC1CC1` (stereo not given), 0.9%.
`Cc1ccc2[nH]c(=O)c(CN(C)C(=O)c3ccccn3)cc2c1`: the activation was -3.6%.
To `O=C(Cc1ccccc1)c1c[nH]c(C(=O)NCCCn2ccnc2)c1` belongs 1.2%.
In the case of `Cc1cc(N/C(=N/S(=O)(=O)c2cc(F)ccc2F)c2ccccc2)n(-c2ccccc2)n1`, the activation is -1.3%.
To `CC(=O)Nc1nc(SCC(=O)NCC2CCCO2)[nH]c(=O)c1NC(=O)c1cccs1` (stereo not given) belongs -4.2%; to `COC(=O)CN1C(=O)[C@H]2[C@@H](c3ccc(C)o3)N3C(=O)CN(CCO)C(=O)[C@@]3(Cc3ccccc3)[C@H]2C1=O`, 5.5%.
To `COc1ccc(C(=O)CSc2nnc(-c3ccc(C)cc3)o2)cc1` belongs -0.9%.
As for `CCOc1ccc(-n2c(=O)c3sccc3n(CC(=O)NCC3CCCO3)c2=O)cc1` (stereo not given), the activation was -4.3%.
To `Cc1cc(C(=O)CSc2nncn2C)c(C)n1-c1ccccc1` belongs -2.9%.
To `CCOc1nc(NC2CCCC2)nc(N2CCC(C)CC2)n1` belongs -3.8%; to `Cc1ccc(OC(C)c2nnc(N)s2)cc1Cl` (stereo not given), -0.5%.
In the case of `COCC(=O)N(Cc1cc2ccccc2[nH]c1=O)c1ccc(OC)cc1`, the activation is 9.6%.
Take `COc1ccc(C[C@H]2CN3C(=NC[C@H]3C)N2CCNC(=O)c2ccc(C)c(Br)c2)cc1`: the activation was 12.5%.
To `O=C(c1cnccn1)N(Cc1cccs1)C1(C(=O)NC2CCCCC2)CCCCC1` belongs 64.7% (active); to `CCCN(Cc1cc2cc(C)ccc2[nH]c1=O)C(=O)c1ccccn1`, 9.9%.
On to `NC(=O)CSc1nnc(-c2ccccn2)n1Cc1ccco1`, for which the activation was 2.2%.
To `COc1cccc(CN2CC(C(=O)N(C)Cc3nc(C)cs3)CCC2=O)c1` (stereo not given) belongs -2.2%.
For the compound `Cc1ccc(S(=O)(=O)N2CCN(CC(=O)N/N=C/C=C/c3ccccc3)CC2)cc1`, the activation is 0.3%.
To `COc1ccc(OC)c2[nH]c(=O)c(CCNC(=S)NC(C)(C)C)cc12` belongs -9%.
`Cc1cc(C)cc(C(=O)NCC(=O)OCC(=O)N2CCN(S(=O)(=O)c3ccc4ccccc4c3)CC2)c1`: the activation was -0.4%.
As to `CCCSc1nnc2n(Cc3ccccc3)c(=O)c3c4c(sc3n12)CCC4`, the activation was 69.7% (active).
To `O=C(Cc1ccc([N+](=O)[O-])cc1)N/N=C/c1ccccc1F` belongs -4.4%.
In the case of `O=C(c1ccc(S(=O)(=O)N2CCCC2)cc1)N1CCC(CN2C(=O)c3cccc4cccc(c34)C2=O)CC1` it was 0.7%; in that of `CCC1(c2ccc(F)cc2)NC(=O)N(CC(=O)Nc2ccccc2Cl)C1=O` (stereo not given), -0.1%; in that of `Cc1ccc(C)c2[nH]c(=O)c(CN(Cc3ccc4c(c3)OCO4)Cc3nnnn3Cc3ccco3)cc12`, 10.8%.
In the case of `O=C(Nc1nc(-c2ccccc2)cs1)c1ccccc1NS(=O)(=O)c1ccc(F)cc1` it was 111% (active); in that of `CC(C)N1CCc2c(sc(NC(=O)c3ccc4ccccc4c3)c2C(N)=O)C1`, -0.3%; in that of `Cn1cccc1/C=N/N1CCN(Cc2cccc3ccccc23)CC1`, 3%.
For `CCOC(=O)N1CCC(N(CCOC)C(=O)Nc2ccc(Cl)c(Cl)c2)CC1`, the activation was -4.1%.
To `CCOc1ccccc1NC(=O)CCn1cccc1` belongs -0.4%.
In the case of `Clc1ccc(CSc2nnc(-c3cccnc3)n2Cc2ccco2)c(Cl)c1` it was -2.8%; in that of `Cn1c(=O)c(=O)n(C)c2cc(S(=O)(=O)N3CCCC3C(=O)NCc3cccs3)ccc21` (stereo not given), 1%.
Consider `CC(=O)Nc1ccc(NC(=O)c2ccc(COc3ccc4c(C)cc(=O)oc4c3)cc2)cc1`, for which the activation was 0.2%.
In the case of `O=C1CN(CC(=O)N2CCCCC2)c2ccccc2O1` it was -1.4%; in that of `CC(=O)Nc1ccc(N/C=C/C(=O)c2ccccc2)cc1`, -0.7%; in that of `COc1ccc(S(=O)(=O)N2CCCC(C(=O)NC3CCCC3)C2)cc1OC` (stereo not given), -2.8%.
In the case of `CS(=O)(=O)c1ccc(NCC2CCCO2)c([N+](=O)[O-])c1` (stereo not given) it was -3.6%; in that of `COC(=O)C1=CN(CC2CCCO2)C=C(C(=O)OC)C1c1ccsc1` (stereo not given), -4.3%.
In the case of `Cc1ccccc1NC(=S)N(Cc1cccs1)C1CCCC1`, the activation is 4.8%.
With `Cc1cccc(C(=O)Nc2cccc(C(=O)N/N=C/c3ccc4c(c3)OCO4)c2)c1`, the activation was -5.3%.
`Cc1cccc2cc(CN(Cc3cccs3)C(c3nnnn3C3CCCC3)C(C)C)c(=O)[nH]c12` (stereo not given): the activation is 66% (active).
In the case of `Cc1cccc(C(C)C)c1NC(=O)c1ccc(COc2ccc3c(C)cc(=O)oc3c2)cc1` it was 3.9%; in that of `COc1ccc(CN(CC2CCCO2)C(=O)CN2C(=O)C(C)Oc3ccc(C)cc32)cc1OC` (stereo not given), 50.9%.
On to `Cc1c(NC(=O)c2cccc(S(=O)(=O)N3CCOCC3)c2)c(=O)n(-c2ccccc2)n1C`, for which the activation was -7.9%.
To `Cc1ccc2nc(C)c(C(=O)N/N=C/c3ccc(N4CCOCC4)cc3)cc2c1` belongs 3%.
To `Nc1ccc2nc(SCC(=O)c3ccccc3)sc2c1` belongs -1.7%; to `c1ccc(Cn2c(-c3cccs3)nc3nc4ccccc4nc32)cc1`, 65.7% (active).
Consider `COc1ccc2nc(NC(=O)CCNS(=O)(=O)c3ccc4c(c3)oc(=O)n4C)sc2c1`, for which the activation is -3.3%.
Consider `CC1(C)Cc2c(cnn2-c2cccc(F)c2)C(NC(=O)c2csnn2)C1` (stereo not given), for which the activation is 5.1%.
In the case of `CC[C@@H](C(=O)[C@@H](C)[C@@H](O)[C@H](C)CCc1ccc(C)c(O)c1C(=O)O)[C@H]1O[C@](CC)([C@H]2CC[C@](O)(CC)[C@H](C)O2)C[C@@H]1C` it was 83.4% (active).
To `Cn1c2ccccc2c(=O)c2ccc(C#CC3(N)CCCCC3)cc21` belongs -3.1%; to `O=C(c1ccc(Cl)cc1)N(Cc1ccc(Br)cc1)N1C(=O)CCC1=O`, 1.3%.
In the case of `O=C(c1cnccn1)N(Cc1ccco1)C1(C(=O)NC2CCCC2)CCCCC1` it was -9%.
As for `Cc1cc(Nc2ccc(Cl)cc2)n2ncnc2n1`, the activation is -0.8%.
In the case of `Cc1cc(C)c2cc(CN(Cc3ccc4c(c3)OCO4)Cc3nnnn3Cc3ccco3)c(=O)[nH]c2c1` it was 83.5% (active); in that of `CCCCCCCCCCCCOC1OC(CO)C(O)C(O)C1NC(C)=O` (stereo not given), -0.9%.
Consider `CCN(C(=O)COC(=O)C1CCN(S(=O)(=O)c2c(Cl)cccc2Cl)CC1)C1CCCCC1`, for which the activation was -3.1%.
In the case of `CCC(C)(C)N=C(NC#N)Nc1cccnc1` it was 87.5% (active); in that of `CC(=O)N(Cc1ccco1)C1(C(=O)NC2CCCCC2)CCCCC1`, 2.1%; in that of `CN(C)/C=C/C(=O)c1cccc(C(F)(F)F)c1`, 2.5%.
Turning to `COc1cc(S(=O)(=O)NC2CCCC2)ccc1-n1cnnn1`, the activation was -0.2%.
To `CC(=O)NCC(=O)N(Cc1ccco1)C1(C(=O)NC2CCCCC2)CCCCC1` belongs 3.8%; to `COc1ccc(C)cc1NC(=O)CSc1nnc(-c2ccccn2)n1Cc1ccco1`, 1.2%.
As to `Cn1c(=O)c2c(nc(Oc3ccc4c(c3)OCO4)n2Cc2ccc(Br)cc2)n(C)c1=O`, the activation was 9.8%.
To `CC(C)OCCCNC(=O)C(Cc1ccccc1)NS(=O)(=O)c1ccc2c(c1)CCC(=O)N2` (stereo not given) belongs 0.5%; to `Nc1ccc(C2(c3ccc(N)cc3)C(=O)Nc3ccccc32)cc1`, 0.1%.
